In article PMC7862700, “An all-to-all approach to the identification of sequence-specific readers for epigenetic DNA modifications on cytosine”:

How the values were obtained:
Assay in all cases: DAPPL (digital affinity profiling via proximity ligation, sequencing); 10 mM Tris-HCl pH 7.5, 50 mM NaCl, 1 mM DTT, 4% glycerol, room temperature, 30 min; GST-TFs on glutathione beads, 16-mer random dsDNA library, 0.1% formaldehyde crosslink after washing; high values mean tight binding
FLI1 = target: T1, FLI1 (Homo sapiens, UniProt Q01543 1-452); settings: protein: recombinant; tags: N-terminal GST; dsDNA, one strand shown
T1 sequence: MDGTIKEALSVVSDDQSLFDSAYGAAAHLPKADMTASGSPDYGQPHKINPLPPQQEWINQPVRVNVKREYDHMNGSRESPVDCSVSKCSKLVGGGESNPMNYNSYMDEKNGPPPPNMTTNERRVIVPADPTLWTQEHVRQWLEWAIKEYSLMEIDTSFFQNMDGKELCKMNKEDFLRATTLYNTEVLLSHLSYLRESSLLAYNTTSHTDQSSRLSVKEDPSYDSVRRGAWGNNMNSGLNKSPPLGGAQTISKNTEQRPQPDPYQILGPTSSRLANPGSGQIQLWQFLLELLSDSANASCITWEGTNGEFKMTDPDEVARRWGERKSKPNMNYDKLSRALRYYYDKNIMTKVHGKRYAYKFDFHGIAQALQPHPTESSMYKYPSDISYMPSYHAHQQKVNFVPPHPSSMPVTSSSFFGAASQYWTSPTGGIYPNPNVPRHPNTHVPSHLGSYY
Outline: (§1)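 Human transcription factors carrying a GST fusion were produced in yeast, bound to glutathione beads, tagged with DNA barcodes and pooled together with a tag-only sample. Each pool was held with 200 nmole of a random double-stranded 16-mer DNA library in Tris/NaCl/DTT/glycerol buffer for 30 min at room temperature, then washed, crosslinked in 0.1% formaldehyde, proximity-ligated with BsaI/T4 ligase (1 h, 37 °C), PCR-amplified and sequenced on an Illumina NextSeq500. Binding signal is the read frequency of each hexamer for a given factor divided by its frequency in the tag-only sample.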

ELK1 = target: T2, ELK1 (Homo sapiens, UniProt P19419 1-428); settings: protein: recombinant; tags: N-terminal GST; dsDNA, one strand shown
T2 sequence: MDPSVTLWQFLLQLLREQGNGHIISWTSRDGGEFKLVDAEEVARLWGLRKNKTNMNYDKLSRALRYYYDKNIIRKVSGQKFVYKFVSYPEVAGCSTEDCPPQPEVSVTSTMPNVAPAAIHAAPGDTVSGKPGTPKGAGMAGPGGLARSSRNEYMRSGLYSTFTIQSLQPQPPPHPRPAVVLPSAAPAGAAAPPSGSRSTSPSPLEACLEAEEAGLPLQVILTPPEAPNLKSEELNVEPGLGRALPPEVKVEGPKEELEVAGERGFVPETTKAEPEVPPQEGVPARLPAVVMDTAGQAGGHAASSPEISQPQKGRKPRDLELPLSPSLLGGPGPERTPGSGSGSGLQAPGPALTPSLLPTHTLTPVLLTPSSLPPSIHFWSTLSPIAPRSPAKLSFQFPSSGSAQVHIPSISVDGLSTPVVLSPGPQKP
Outline: as §1

GABPA = target: T3, GABPA (Homo sapiens, UniProt Q06546 1-454); settings: protein: recombinant; tags: N-terminal GST; dsDNA, one strand shown
T3 sequence: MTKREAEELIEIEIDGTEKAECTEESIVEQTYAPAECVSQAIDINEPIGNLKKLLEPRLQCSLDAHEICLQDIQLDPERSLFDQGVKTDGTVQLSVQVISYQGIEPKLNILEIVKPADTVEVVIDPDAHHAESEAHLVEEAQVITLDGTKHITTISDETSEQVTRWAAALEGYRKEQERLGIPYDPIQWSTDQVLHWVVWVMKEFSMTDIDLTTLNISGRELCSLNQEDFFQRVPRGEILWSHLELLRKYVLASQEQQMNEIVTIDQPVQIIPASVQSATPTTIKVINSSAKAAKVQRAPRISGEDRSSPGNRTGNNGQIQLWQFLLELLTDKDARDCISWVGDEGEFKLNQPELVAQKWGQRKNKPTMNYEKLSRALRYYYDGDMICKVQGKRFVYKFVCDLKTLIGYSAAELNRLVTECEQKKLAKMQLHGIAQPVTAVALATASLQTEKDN
Outline: as §1

ERG = target: T4, ERG (Homo sapiens, UniProt P11308 1-479); settings: protein: recombinant; tags: N-terminal GST; dsDNA, one strand shown
T4 sequence: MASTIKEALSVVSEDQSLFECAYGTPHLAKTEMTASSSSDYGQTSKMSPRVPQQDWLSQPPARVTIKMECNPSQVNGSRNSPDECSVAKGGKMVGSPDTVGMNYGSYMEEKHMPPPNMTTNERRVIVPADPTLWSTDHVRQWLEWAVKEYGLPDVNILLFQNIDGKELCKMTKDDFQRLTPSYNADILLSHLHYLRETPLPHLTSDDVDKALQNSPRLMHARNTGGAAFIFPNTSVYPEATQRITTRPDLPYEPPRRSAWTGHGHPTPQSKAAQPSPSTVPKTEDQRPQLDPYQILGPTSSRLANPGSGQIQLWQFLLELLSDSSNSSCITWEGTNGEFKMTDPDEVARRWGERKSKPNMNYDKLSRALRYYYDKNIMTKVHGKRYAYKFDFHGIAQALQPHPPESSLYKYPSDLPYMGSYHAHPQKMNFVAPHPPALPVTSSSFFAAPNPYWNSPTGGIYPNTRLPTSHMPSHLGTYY
Outline: as §1

ELF1 = ELF1 (Homo sapiens, UniProt P32519 1-619); settings: protein: recombinant; tags: N-terminal GST; dsDNA, one strand shown
Outline: as §1

EHF = target: T5, EHF (Homo sapiens, UniProt Q9NZC4 1-300); settings: protein: recombinant; tags: N-terminal GST; dsDNA, one strand shown
T5 sequence: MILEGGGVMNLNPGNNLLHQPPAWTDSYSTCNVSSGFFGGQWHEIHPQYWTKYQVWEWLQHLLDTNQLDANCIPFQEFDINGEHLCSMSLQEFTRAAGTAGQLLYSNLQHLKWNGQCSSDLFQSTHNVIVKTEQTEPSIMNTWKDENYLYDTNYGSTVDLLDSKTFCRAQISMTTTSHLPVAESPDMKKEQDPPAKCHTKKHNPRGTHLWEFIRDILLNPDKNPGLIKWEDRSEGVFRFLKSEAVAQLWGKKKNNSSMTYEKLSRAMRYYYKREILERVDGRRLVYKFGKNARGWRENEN
Outline: as §1

SPI1 = SPI1 (Homo sapiens, UniProt P17947 1-270); settings: protein: recombinant; tags: N-terminal GST; dsDNA, one strand shown
Outline: as §1

SPIB = SPIB (Homo sapiens, UniProt Q01892 1-262); settings: protein: recombinant; tags: N-terminal GST; dsDNA, one strand shown
Outline: as §1

ELK3 = target: T6, ELK3 (Homo sapiens, UniProt P41970 1-407); settings: protein: recombinant; tags: N-terminal GST; dsDNA, one strand shown
T6 sequence: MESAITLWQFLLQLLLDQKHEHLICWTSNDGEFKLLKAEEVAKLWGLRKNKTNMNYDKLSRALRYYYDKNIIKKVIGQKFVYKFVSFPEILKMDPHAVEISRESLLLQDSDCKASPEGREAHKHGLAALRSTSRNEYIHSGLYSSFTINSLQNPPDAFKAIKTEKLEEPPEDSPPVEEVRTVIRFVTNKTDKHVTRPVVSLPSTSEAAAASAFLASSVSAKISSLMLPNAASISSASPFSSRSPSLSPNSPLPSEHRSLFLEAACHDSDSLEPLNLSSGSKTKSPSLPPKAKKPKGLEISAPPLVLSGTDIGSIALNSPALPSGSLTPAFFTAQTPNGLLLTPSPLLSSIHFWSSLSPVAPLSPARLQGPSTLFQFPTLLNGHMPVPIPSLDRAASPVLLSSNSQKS
Outline: as §1

FEV = target: T7, FEV (Homo sapiens, UniProt Q99581 1-238); settings: protein: recombinant; tags: N-terminal GST; dsDNA, one strand shown
T7 sequence: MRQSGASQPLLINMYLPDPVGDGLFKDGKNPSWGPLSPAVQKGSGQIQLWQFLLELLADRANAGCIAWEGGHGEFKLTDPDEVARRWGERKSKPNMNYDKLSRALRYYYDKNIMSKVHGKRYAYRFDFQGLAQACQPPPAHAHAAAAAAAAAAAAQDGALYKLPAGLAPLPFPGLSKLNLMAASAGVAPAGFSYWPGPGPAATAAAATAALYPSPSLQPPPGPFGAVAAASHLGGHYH
Outline: as §1

ETV5 = ETV5 (Homo sapiens, UniProt P41161 1-510); settings: protein: recombinant; tags: N-terminal GST; dsDNA, one strand shown
Outline: as §1

HSF1 = HSF1 (Homo sapiens, UniProt Q00613 1-529); settings: protein: recombinant; tags: N-terminal GST; chain copies: 3; dsDNA, one strand shown
Outline: as §1

SPIC = target: T8, SPIC (Homo sapiens, UniProt Q8N5J4 1-248); settings: protein: recombinant; tags: N-terminal GST; dsDNA, one strand shown
T8 sequence: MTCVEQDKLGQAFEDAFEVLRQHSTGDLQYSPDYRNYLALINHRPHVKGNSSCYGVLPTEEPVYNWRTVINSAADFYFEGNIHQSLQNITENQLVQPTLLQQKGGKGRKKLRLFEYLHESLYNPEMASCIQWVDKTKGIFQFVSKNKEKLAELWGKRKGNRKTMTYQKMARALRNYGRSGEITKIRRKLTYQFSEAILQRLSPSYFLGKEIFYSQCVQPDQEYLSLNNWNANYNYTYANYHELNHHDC
Outline: as §1

ELF4 = ELF4 (Homo sapiens, UniProt Q99607 1-663); settings: protein: recombinant; tags: N-terminal GST; dsDNA, one strand shown
Outline: as §1

ELK4 = target: T9, ELK4 (Homo sapiens, UniProt P28324-2 1-405); settings: protein: recombinant; tags: N-terminal GST; dsDNA, one strand shown
T9 sequence: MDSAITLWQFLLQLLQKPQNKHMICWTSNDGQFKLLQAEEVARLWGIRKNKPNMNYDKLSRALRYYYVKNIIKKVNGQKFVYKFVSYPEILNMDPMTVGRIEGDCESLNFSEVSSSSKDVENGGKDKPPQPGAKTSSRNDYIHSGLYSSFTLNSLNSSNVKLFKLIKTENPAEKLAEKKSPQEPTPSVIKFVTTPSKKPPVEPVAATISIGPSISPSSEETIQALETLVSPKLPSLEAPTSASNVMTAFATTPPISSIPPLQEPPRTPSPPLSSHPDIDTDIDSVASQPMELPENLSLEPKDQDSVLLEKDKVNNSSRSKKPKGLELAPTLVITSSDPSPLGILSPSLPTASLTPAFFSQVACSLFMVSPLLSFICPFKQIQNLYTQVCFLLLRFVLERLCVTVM
Outline: as §1

ETV2 = target: T10, ETV2 (Homo sapiens, UniProt O00321 1-342); settings: protein: recombinant; tags: N-terminal GST; dsDNA, one strand shown
T10 sequence: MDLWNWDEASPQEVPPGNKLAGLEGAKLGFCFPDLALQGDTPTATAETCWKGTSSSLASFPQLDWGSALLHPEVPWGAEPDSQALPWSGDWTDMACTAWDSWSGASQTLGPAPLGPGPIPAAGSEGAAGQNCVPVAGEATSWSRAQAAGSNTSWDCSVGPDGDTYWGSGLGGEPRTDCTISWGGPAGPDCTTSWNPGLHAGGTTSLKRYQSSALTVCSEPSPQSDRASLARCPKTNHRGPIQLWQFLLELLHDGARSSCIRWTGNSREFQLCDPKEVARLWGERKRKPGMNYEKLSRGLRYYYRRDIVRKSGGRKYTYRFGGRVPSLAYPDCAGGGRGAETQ
Outline: as §1

ELF3 = target: T11, ELF3 (Homo sapiens, UniProt P78545 1-371); settings: protein: recombinant; tags: N-terminal GST; dsDNA, one strand shown
T11 sequence: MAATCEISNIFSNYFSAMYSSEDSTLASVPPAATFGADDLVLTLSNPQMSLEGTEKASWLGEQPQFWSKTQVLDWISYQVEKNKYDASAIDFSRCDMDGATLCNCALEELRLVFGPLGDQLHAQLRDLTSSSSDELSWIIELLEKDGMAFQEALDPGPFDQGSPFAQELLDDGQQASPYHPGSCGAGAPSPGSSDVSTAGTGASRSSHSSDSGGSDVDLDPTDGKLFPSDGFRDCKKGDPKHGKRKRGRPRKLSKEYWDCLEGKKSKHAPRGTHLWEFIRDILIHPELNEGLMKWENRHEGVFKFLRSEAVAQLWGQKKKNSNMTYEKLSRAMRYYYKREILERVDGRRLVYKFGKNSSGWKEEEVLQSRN
Outline: as §1

CRX = CRX (Homo sapiens, UniProt O43186 1-299); settings: protein: recombinant; tags: N-terminal GST; dsDNA, one strand shown
Outline: as §1

ETV1 = ETV1 (Homo sapiens, UniProt P50549 1-477); settings: protein: recombinant; tags: N-terminal GST; dsDNA, one strand shown
Outline: as §1

SPIB, sequence (Q01892 whole entry): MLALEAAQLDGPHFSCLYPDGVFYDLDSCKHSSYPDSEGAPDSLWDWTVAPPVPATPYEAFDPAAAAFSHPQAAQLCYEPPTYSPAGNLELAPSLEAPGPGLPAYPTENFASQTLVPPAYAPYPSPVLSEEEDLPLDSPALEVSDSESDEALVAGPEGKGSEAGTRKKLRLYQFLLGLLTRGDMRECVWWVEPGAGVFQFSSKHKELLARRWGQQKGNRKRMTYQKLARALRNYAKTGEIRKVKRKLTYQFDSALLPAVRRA
ELF4, sequence (Q99607 whole entry): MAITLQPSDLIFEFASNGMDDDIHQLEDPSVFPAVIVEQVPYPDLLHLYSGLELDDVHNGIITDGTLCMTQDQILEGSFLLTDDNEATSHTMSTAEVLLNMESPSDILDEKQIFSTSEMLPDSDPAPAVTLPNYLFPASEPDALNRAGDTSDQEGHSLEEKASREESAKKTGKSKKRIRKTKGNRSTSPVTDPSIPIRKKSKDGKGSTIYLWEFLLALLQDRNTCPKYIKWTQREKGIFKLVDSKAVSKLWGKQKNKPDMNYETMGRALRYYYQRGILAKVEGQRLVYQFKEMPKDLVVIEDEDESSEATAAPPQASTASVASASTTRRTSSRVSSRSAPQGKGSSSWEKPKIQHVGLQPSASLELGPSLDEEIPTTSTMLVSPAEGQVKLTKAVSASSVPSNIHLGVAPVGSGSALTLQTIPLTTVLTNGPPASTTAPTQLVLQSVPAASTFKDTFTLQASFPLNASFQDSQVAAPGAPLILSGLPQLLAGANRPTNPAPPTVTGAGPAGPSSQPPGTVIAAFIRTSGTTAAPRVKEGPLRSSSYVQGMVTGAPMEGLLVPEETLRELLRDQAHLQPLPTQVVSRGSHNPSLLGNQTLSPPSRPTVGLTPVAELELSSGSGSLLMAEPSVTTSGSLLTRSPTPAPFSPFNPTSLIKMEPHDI
ETV5, sequence (P41161 whole entry): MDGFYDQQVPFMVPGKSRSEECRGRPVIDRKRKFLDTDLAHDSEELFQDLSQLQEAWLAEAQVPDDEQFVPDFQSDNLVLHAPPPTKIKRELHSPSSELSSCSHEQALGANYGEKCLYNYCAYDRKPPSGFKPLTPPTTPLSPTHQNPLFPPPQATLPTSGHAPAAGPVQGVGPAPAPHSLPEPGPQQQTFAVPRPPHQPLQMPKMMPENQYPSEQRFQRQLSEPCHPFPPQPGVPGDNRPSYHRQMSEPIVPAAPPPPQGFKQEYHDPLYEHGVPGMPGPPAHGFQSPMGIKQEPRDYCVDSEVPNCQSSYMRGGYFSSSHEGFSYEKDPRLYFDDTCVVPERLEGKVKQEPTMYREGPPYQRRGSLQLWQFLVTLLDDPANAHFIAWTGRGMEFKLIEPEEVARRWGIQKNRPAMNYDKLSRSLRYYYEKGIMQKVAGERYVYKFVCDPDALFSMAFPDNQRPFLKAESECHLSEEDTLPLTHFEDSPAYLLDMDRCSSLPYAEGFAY
ETV1, sequence (P50549 whole entry): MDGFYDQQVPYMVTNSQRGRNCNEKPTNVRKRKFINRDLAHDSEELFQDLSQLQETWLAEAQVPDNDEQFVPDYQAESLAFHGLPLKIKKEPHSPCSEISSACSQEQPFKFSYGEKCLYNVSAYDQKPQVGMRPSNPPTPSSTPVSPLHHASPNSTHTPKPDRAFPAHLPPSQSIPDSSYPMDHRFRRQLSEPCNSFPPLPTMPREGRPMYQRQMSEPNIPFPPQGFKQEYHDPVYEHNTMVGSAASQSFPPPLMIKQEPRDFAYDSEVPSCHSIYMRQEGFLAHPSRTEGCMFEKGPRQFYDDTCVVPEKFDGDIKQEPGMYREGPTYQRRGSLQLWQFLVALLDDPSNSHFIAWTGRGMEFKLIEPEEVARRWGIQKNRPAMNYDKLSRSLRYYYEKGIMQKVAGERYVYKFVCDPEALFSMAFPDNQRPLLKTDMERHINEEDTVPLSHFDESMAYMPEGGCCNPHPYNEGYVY
CRX, sequence (O43186 whole entry): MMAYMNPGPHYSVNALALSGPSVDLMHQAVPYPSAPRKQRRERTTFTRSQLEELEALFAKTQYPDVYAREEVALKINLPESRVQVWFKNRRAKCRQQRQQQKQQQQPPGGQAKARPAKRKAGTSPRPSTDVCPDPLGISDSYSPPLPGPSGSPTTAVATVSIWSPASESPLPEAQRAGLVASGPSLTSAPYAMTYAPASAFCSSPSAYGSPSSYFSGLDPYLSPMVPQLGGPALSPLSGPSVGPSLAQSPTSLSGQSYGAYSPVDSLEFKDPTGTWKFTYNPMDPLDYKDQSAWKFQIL
HSF1, sequence (Q00613 whole entry): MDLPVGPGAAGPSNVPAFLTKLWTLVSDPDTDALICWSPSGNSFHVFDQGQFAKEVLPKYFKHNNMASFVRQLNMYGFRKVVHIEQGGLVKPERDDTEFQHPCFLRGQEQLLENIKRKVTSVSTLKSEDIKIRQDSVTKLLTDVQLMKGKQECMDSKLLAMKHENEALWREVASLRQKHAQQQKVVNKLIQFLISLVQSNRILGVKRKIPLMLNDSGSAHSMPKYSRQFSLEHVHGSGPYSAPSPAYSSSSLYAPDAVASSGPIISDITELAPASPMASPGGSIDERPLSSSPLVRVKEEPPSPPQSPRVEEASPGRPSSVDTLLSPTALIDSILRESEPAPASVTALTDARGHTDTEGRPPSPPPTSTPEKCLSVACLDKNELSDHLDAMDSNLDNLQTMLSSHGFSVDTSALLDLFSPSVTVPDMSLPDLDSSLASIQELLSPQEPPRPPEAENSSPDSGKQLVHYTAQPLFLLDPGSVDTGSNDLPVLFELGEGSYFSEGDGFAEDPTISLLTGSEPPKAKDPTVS
ELF1, sequence (P32519 whole entry): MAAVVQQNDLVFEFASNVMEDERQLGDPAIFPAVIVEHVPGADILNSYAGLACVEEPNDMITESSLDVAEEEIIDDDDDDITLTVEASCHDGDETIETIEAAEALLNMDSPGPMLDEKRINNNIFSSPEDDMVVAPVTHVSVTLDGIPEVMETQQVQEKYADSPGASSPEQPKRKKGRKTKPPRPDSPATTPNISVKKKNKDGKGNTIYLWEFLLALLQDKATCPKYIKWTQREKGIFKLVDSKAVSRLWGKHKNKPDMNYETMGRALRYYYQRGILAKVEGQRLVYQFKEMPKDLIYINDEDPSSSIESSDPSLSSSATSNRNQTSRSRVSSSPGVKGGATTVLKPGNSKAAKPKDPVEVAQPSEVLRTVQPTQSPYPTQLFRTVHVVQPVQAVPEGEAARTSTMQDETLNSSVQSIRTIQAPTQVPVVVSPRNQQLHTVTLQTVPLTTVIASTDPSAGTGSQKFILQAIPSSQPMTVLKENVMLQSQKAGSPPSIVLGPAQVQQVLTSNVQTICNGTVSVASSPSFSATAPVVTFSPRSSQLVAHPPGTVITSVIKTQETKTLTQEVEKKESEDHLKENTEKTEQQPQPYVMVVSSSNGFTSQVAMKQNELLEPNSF

## TTAATC
FLI1
  binding signal: 1.28 fold enrichment (6-mer frequency, TF over GST control)
ELK1
  binding signal: 1.21 fold enrichment (6-mer frequency, TF over GST control)
GABPA
  binding signal: 1.2 fold enrichment (6-mer frequency, TF over GST control)
ERG
  binding signal: 1.17 fold enrichment (6-mer frequency, TF over GST control)
ELF1
  binding signal: 1.2 fold enrichment (6-mer frequency, TF over GST control)
EHF
  binding signal: 1.22 fold enrichment (6-mer frequency, TF over GST control)
SPI1
  binding signal: 1.21 fold enrichment (6-mer frequency, TF over GST control)
SPIB
  binding signal: 1.31 fold enrichment (6-mer frequency, TF over GST control)
ELK3
  binding signal: 1.31 fold enrichment (6-mer frequency, TF over GST control)
FEV
  binding signal: 1.19 fold enrichment (6-mer frequency, TF over GST control)
ETV5
  binding signal: 1.23 fold enrichment (6-mer frequency, TF over GST control)
HSF1
  binding signal: 3.29 fold enrichment (6-mer frequency, TF over GST control)
SPIC
  binding signal: 1.19 fold enrichment (6-mer frequency, TF over GST control)
ELF4
  binding signal: 1.26 fold enrichment (6-mer frequency, TF over GST control)
ELK4
  binding signal: 1.43 fold enrichment (6-mer frequency, TF over GST control)
ETV2
  binding signal: 1.13 fold enrichment (6-mer frequency, TF over GST control)
ELF3
  binding signal: 1.27 fold enrichment (6-mer frequency, TF over GST control)
CRX
  binding signal: 6.11 fold enrichment (6-mer frequency, TF over GST control)
ETV1
  binding signal: 1.33 fold enrichment (6-mer frequency, TF over GST control)
